# Hits are enriched below; roughly 2.8% of the tested compounds scored in any of these assays.
# HSV augment – increases HSV replication in cells; maximum fold increase; 0.005% of 220,000 active; HSV replication augmentation in cells, fold increase; AID 1956; in the data active = maximum fold increase above about 1.5; tested in PC3 cells
# NCF1 inh – inhibitors of human p47phox binding | P14598 | p47phox/p22phox peptide binding, fluorescence polarization, 2 h | inhibition, % at 24.7 µM | 0.53% of 220,000 active | AID 1274;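 active = inhibition above about 30%, limit read from the data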;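 also: 0% = p47phox with labelled peptide and 100% = labelled peptide alone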
# Target sequence (P14598 whole entry, looked up): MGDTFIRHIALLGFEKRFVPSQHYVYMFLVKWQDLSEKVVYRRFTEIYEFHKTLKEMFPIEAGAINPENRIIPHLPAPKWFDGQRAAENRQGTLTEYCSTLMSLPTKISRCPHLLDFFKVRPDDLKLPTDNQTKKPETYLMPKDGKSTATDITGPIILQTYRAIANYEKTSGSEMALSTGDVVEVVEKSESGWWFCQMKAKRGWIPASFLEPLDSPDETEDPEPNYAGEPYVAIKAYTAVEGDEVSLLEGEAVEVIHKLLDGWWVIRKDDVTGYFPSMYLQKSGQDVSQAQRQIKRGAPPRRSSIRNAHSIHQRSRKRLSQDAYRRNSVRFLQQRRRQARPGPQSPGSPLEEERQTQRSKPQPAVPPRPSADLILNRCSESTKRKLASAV
# PGE2 EP2 inh – blocks the human prostaglandin E2 receptor EP2. P43116. C6 glioma cells expressing human EP2, cAMP TR-FRET; cells stimulated with saturating PGE2. inhibition, % at 25 µM. 0.52% of 260,000 active;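 active = percent inhibition above 40 after rounding to a whole number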;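 also: rat C6 glioma host cells with rolipram phosphodiesterase inhibitor present; the protocol text gives 20 µM as final concentration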
# Wee1 stabilizer – blocks degradation of human Wee1 kinase; reporter increase, % at 5 µM; AID 1321; HeLa Luc-Wee1K328M stability, luciferase luminescence; 100% = proteasome inhibitor MG132 effect; 1.2% of 220,000 active;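 active = activation above the mean of all tested compounds plus 3 SD, set per screening run, cut at about 8.8% in these data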;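 also: cells exposed to compound for 20 h before luminescence read; 0% = DMSO alone and 100% = MG132 at 30 µM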
# EP2 mod – modulates human prostaglandin E2 receptor EP2 signaling; P43116; induction, % at 25 µM; 0.83% of 260,000 active; EP2-expressing cells, cAMP HTRF FRET, PGE2 co-stimulation;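 active = compounds whose cAMP rise, as percent of the full-agonist control response, exceeds 60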;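 also: rat C6 glioma line stably carrying human EP2 under a CMV promoter; the protocol text gives 20 µM as final concentration; 100% = response of wells given 1 µM PGE2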
# Furin inh – human furin inhibition | AID 463115 | purified furin, fluorogenic substrate cleavage | 0.061% of 220,000 active | P09958 | inhibition, % at 20 µM or 30 µM; in the data active = inhibition above about 25%
# Wee1 degr conf – confirmation of human Wee1 degradation inhibitors | shares compounds with Wee1 stabilizer | HeLa Luc-Wee1K328M degradation, luminescence; vehicle 0%, proteasome-blocked wells 100% | activation, % at 5 µM | 4% of 1,100 active; in the data active = activation above about 8.9%
# Starred values were filed as active, the others as inactive; i = inactive; nt = not tested or not shown.
SMILES,HSV augment,NCF1 inh,PGE2 EP2 inh,Wee1 stabilizer,EP2 mod,Furin inh,Wee1 degr conf
CCOC(=O)C1=C(C)NC(=S)NC1/C=C/c1ccccc1 (centres undefined),i,-2,14,16*,19,-7,5
OCCN(CCO)c1ncnc2c1sc1nc(N3CCOCC3)c3c(c12)CCCC3,i,-8,6,14*,-12,-24,1
CC(C)CC(NC(=O)Cc1cccs1)c1nc2cccnc2n1C(C)C (centres undefined),nt,nt,nt,nt,-8,nt,nt
COc1nc(N)c(S(=O)(=O)c2ccccc2)cc1C#N,i,-52,4,-3,27,-25,nt
CN(CCOc1ccccc1)C(=O)c1cc([N+](=O)[O-])cc([N+](=O)[O-])c1,i,-2,1,17*,-18,-25,-3
O=C(C1=C[C@@H](c2coc3ccccc3c2=O)C[C@@H](OCc2ccc(CO)cc2)O1)N1CCN(Cc2ccc3c(c2)OCO3)CC1,i,-7,9,23*,-24,-31,-2
CCOc1ccccc1NC(=O)Nc1cnccn1,i,5,16,17*,-2,-25,2
COc1ccc2nc(C)cc(SCC(NC(C)=O)C(=O)OC(C)C)c2c1 (centres undefined),i,-1,13,-3,14,-16,nt
COc1ccccc1N(CC(=O)NCCSc1ccccc1)S(C)(=O)=O,i,-5,10,-1,14,-17,nt
O=C(Nc1ccc(S(=O)(=O)N2CCOCC2)cc1)c1cc2ccccc2oc1=O,nt,nt,3,nt,1,nt,nt
CCOCCCNC(=O)C1CCN(S(=O)(=O)c2ccc(OC)c(C)c2)CC1,nt,nt,7,nt,-11,nt,nt
Cc1cc(NC(=O)CSc2nnc(CN3CCOCC3)n2C)ccc1Cl,nt,nt,7,nt,-22,nt,nt
CCc1nn(CC(=O)N(C(C)C)C(C)C)c(=O)c2cc3sc(C)cc3n12,nt,nt,nt,nt,-18,nt,nt
Cc1c(NC(=O)C(C)OC(=O)c2cccs2)c(=O)n(-c2ccccc2)n1C (centres undefined),i,4,6,30*,13,-16,0
O=C(NCCCN1CCOCC1)C(=O)N/N=C/c1c(Cl)cccc1Cl,i,-1,8,16*,-8,-6,3
COc1cccc(-c2cc(C(F)(F)F)nc(NCc3ccco3)n2)c1,i,-14,7,-1,28,-16,nt
CC(N)c1nc(-c2cnccn2)n[nH]1 (centres undefined),nt,nt,4,nt,13,nt,nt
C(=N\Nc1nc2ccccc2[nH]1)/c1ccc2c(c1)OCO2,i,-21,18,12*,-48,9,3
COc1cc([N+](=O)[O-])ccc1NC(=O)CCCOc1cc(C)ccc1C,i,-18,3,13*,2,-1,0
CCn1c(CNc2ccc(C)cc2C)nnc1SCC(=O)OC1CCCCC1,nt,nt,8,nt,-9,nt,nt
CC(C)NS(=O)(=O)c1ccc(OCC(=O)N2CCc3ccccc3C2)cc1,i,-5,5,13*,-22,-13,3
CCn1c(CSc2nc3ccccc3s2)nnc1SCC(N)=O,i,-8,6,16*,2,-19,2
CCc1ccc(-c2csc(NC(=O)C3CCCO3)c2C(=O)OC(C)C)cc1 (centres undefined),i,-35,6,-2,57,-3,nt
CCN(c1ccccc1)S(=O)(=O)c1ccc(Cl)nc1,i,-18,16,2,26,-16,nt
O=C(CCNS(=O)(=O)c1cccs1)N1CCc2ccccc2C1,i,-2,14,19*,22,-9,1
Cc1nc(COC(=O)c2ccc(CO)cc2)cs1,i,-6,13,-4,14,-28,nt
c1cnc2ccc(C(c3nnnn3C3CCCCC3)N3CCOCC3)cc2c1 (centres undefined),nt,nt,8,nt,-29,nt,nt
N#Cc1ccc(-c2csc(NC3=NCCCCC3)n2)cc1,i,-11,7,15*,-48,-1,2
Cc1ccc(NC(=O)CCC(=O)c2cccs2)c(O)c1,i,-7,3,15*,9,-24,0
O=C(CSCc1ccccc1)Nc1ccc2c(c1)OCO2,i,0,19,12*,-2,-16,4

# Screening data: PubChem, several laboratories
